# Results taken from PubChem BioAssay (NCATS).
# Records with an inconclusive call do not appear. A call without a number means that no potency is given here. Active and inactive are the calls of the source. The call rests on the fitted dose curve; in most records, active means well fitted curve in the direction sought with a large enough effect; inconclusive means small, poorly fitted or top-dose-only effect, or another doubt; inactive means no such curve, though single readings can be large; an effect the other way counts as inactive or inconclusive.
# Columns and labels:
# [1] = qHTS of pediatric cancer cell lines to identify multiple opportunities for drug repurposing: Primary screen for control Hh wild type fibroblast cells (AID 1347106); further: nearly all actives have a fitted effect of over 55% in size; further: potency means the concentration at half of the fitted maximal effect
# In short: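 Cells (500-1,000/well) in growth media were settled 5 h at 37 degrees C, then given compounds for 48 h. Viability was read as CellTiter-Glo luminescence. Primary runs used MIPE at 11 points (0.78 nM-46 µM) and NPC at 8 points (0.59 nM-46 µM); follow-ups used 11 points.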
# [2] = qHTS of pediatric cancer cell lines to identify multiple opportunities for drug repurposing: Primary screen for Rh30 cells (AID 1347107); further: nearly all actives have a fitted effect of over 75% in size; further: potency means the concentration at half of the fitted maximal effect
# In short: (§1)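 Viability after 48 h compound treatment at 37C, 500-1,000 cells/well, read as ATP luminescence with CellTiter-Glo. Primary screens used 11-point (MIPE, 0.78 nM-46 µM) or 8-point (NPC, 0.59 nM-46 µM) final concentrations; follow-up screens used 11-point dilutions.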
# [3] = qHTS of pediatric cancer cell lines to identify multiple opportunities for drug repurposing: Primary screen for Rh41 cells (AID 1347108); further: nearly all actives have a fitted effect of over 70% in size; further: potency means the concentration at half of the fitted maximal effect
# In short: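 Quantitative HTS format: each compound titrated (MIPE 11 points from 0.78 nM, NPC 8 points from 0.59 nM) onto cells plated 5 hours earlier. After 48 h at 37 degrees C, CellTiter-Glo luminescence was recorded.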
# [4] = qHTS of pediatric cancer cell lines to identify multiple opportunities for drug repurposing: Confirmatory screen for NB1643 cells (AID 1347109); further: nearly all actives have a fitted effect of over 45% in size
# In short: as §1
# [5] = qHTS of pediatric cancer cell lines to identify multiple opportunities for drug repurposing: Confirmatory screen for A673 cells (AID 1347110); further: nearly all actives have a fitted effect of over 65% in size
# In short: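 Forty-eight-hour viability assay. Follow-up compounds ran at 11-point dilutions; positive control bortezomib at 2.3 uM final, neutral control DMSO.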
# [6] = qHTS of pediatric cancer cell lines to identify multiple opportunities for drug repurposing: Confirmatory screen for SK-N-MC cells (AID 1347111);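 further: potency means the concentration at half of the fitted maximal effect; cells exposed to compound for 48 h before the readout; nearly all actives have a fitted effect of over 70% in size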
# In short: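 SK-N-MC cells at 500-1,000 cells/well in growth media were pre-incubated 5 h, then exposed to compounds at 11-point dilutions for 48 h at 37 degrees C, 5% CO2. Viability was read as CellTiter-Glo luminescence.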
# [7] = qHTS of pediatric cancer cell lines to identify multiple opportunities for drug repurposing: Confirmatory screen for BT-12 cells (AID 1347112); further: nearly all actives have a fitted effect of over 55% in size
# In short: as §1
# [8] = qHTS of pediatric cancer cell lines to identify multiple opportunities for drug repurposing: Confirmatory screen for DAOY cells (AID 1347114); further: nearly all actives have a fitted effect of over 65% in size
# In short: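 Viability measured as metabolically active cells via CellTiter-Glo luminescence following 48 hours of compound exposure, 11-point dilutions in confirmatory testing. 500-1,000 cells/well plated 5 hours before dosing; controls were DMSO and 2.3 µM bortezomib.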
# [9] = qHTS of pediatric cancer cell lines to identify multiple opportunities for drug repurposing: Confirmatory screen for BT-37 cells (AID 1347117); further: nearly all actives have a fitted effect of over 55% in size
# In short: as §1
# [10] = qHTS of pediatric cancer cell lines to identify multiple opportunities for drug repurposing: Confirmatory screen for TC32 cells (AID 1347118); further: nearly all actives have a fitted effect of over 65% in size
# In short: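 TC32 cells, 500-1,000/well in growth medium, compound-treated 48 h at 37 °C; viability from CellTiter-Glo luminescence. Primary screen: MIPE 11-point (0.78 nM–46 µM final), NPC 8-point (0.59 nM–46 µM final); confirmatory at 11-point dilutions.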
compound,measurement,setting,value
Cc1cccc(Nc2nc(-c3ccncc3)cs2)c1,Potency,[1],inactive
same,Potency,[2],inactive
CC(C)C(=O)Oc1ccc(CO)cc1[C@H](CCN(C(C)C)C(C)C)c1ccccc1,Potency,[1],inactive
same,Potency,[2],inactive
CC(C)(Cc1ccc2ccccc2c1)NC[C@@H](O)COc1cccc(Cl)c1C#N,Potency,[1],inactive
same,Potency,[2],inactive
O=C(CCN1CCN(C(=O)OCc2cc(Cl)cc(Cl)c2)CC1)c1ccc2[nH]c(=O)oc2c1,Potency,[1],inactive
same,Potency,[2],inactive
CCc1ccc(C=C2SC(=S)NC2=O)cc1,Potency,[1],inactive
same,Potency,[2],inactive
C[N+]1(C)[C@@H]2CC(OC(=O)[C@H](CO)c3ccccc3)C[C@H]1[C@H]1O[C@@H]12 (some centres not stated),Potency,[1],inactive
same,Potency,[2],inactive
same,Potency,[3],inactive
Clc1cc(Cl)cc(CNc2ncncc2-c2ccc3c(c2)OCO3)c1,Potency,[1],inactive
same,Potency,[2],inactive
CCOC1OC(=O)C[C@H]1NC(=O)[C@@H]1CCCN1C(=O)[C@@H](NC(=O)c1ccc(N)c(Cl)c1)C(C)(C)C (some centres not stated),Potency,[1],inactive
same,Potency,[2],inactive
CO[C@H]1C[C@@H]2CC[C@@H](C)[C@@](O)(O2)C(=O)C(=O)N2CCCC[C@@H]2C(=O)O[C@H]([C@@H](C)C[C@@H]2CC[C@H](O)[C@H](OC)C2)CC(=O)[C@H](C)C=C(C)[C@@H](O)[C@@H](OC)C(=O)[C@H](C)C[C@H](C)C=CC=CC=C1C,Potency,[1],inactive
same,Potency,[2],inactive
O=C1NCC2(CCN(CCc3ccccc3)CC2)O1,Potency,[1],inactive
same,Potency,[2],inactive
same,Potency,[3],inactive
CC(C)(C)NC(=O)Nc1cccc(Nc2ncc(F)c(NC(C)(C)CO)n2)c1,Potency,[1],inactive
same,Potency,[2],inactive
O=C(O)C=Cc1ccc(O)c(O)c1,Potency,[1],inactive
same,Potency,[2],23.5 µM (active)
COc1cc2c(cc1OC)CN(CCc1ccc(NC(=O)c3cc(OC)c(OC)cc3NC(=O)c3cnc4ccccc4c3)cc1)CC2,Potency,[1],inactive
same,Potency,[2],inactive
Cc1ccc(F)c(NC(=O)Nc2ccc(-c3cccc4[nH]nc(N)c34)cc2)c1,Potency,[1],inactive
same,Potency,[2],inactive
CC(C)(C)Cn1c(N)nc2ccc(-c3[nH]c(C(C)(C)C)nc3-c3ccc(F)cc3)nc21,Potency,[1],inactive
same,Potency,[2],20.9 µM (active)
same,Potency,[3],18.7 µM (active)
Cn1cc(C=C2C(=O)Nc3cccnc32)c2ccccc21,Potency,[1],inactive
same,Potency,[2],inactive
same,Potency,[3],inactive
NC(=O)c1cccc2[nH]c(-c3ccc([C@H]4CCCN4)cc3F)nc12,Potency,[1],inactive
same,Potency,[2],inactive
same,Potency,[3],inactive
O=c1cc(-c2cccc3c2Sc2ccccc2S3)oc(N2CCOCC2)c1,Potency,[1],inactive
same,Potency,[2],inactive
COc1ccc(Cc2ccc(NC(N)=O)cc2)cc1-c1cccc(Cl)c1,Potency,[1],inactive
same,Potency,[2],inactive
CCOC(CN1C(=O)[C@](CC(=O)Nc2ccc(C)cc2)(NC(=O)Nc2ccc(C)cc2)c2ccccc21)OCC,Potency,[1],inactive
same,Potency,[2],inactive
Cc1cccc(C)c1OCC(C)N (configuration not stated),Potency,[1],inactive
same,Potency,[2],inactive
same,Potency,[3],inactive
c1ccc2c(-c3cnn4cc(-c5ccc(N6CCNCC6)cc5)cnc34)ccnc2c1,Potency,[1],4.69 µM (active)
same,Potency,[2],18.7 µM (active)
COc1ccc(C2Sc3ccccc3N(CCN(C)C)C(=O)C2OC(C)=O)cc1 (configuration not stated),Potency,[1],inactive
same,Potency,[2],inactive
same,Potency,[3],inactive
Clc1ccc(-c2nc3sccn3c2C=NOCc2ccc(Cl)c(Cl)c2)cc1,Potency,[1],inactive
same,Potency,[2],inactive
NC(=O)c1cnc(-c2ccc(C3(N)CCC3)cc2)c(-c2ccccc2)c1,Potency,[1],inactive
same,Potency,[2],inactive
C[C@@H]1CCN(C(=O)CC#N)C[C@H]1N(C)c1ncnc2[nH]ccc12,Potency,[1],inactive
same,Potency,[2],inactive
CC(C)(C)OC(=O)N[C@H]1CCCCCC=C[C@@H]2C[C@@]2(C(=O)NS(=O)(=O)C2CC2)NC(=O)[C@@H]2C[C@@H](OC(=O)N3Cc4cccc(F)c4C3)CN2C1=O,Potency,[1],inactive
same,Potency,[2],inactive
NC(N)=Nc1nc(CSCC/C(N)=N/S(N)(=O)=O)cs1,Potency,[1],inactive
same,Potency,[2],inactive
same,Potency,[3],inactive
Cc1ccccc1C(C(=O)NC1CCCCC1)N(C(=O)Cn1ccnc1C)c1cccc(F)c1 (configuration not stated),Potency,[1],inactive
same,Potency,[2],inactive
CC[C@@]1(O)C[C@H](O[C@H]2C[C@H](N(C)C)[C@H](O[C@H]3C[C@H](O)[C@H](O[C@H]4CCC(=O)[C@H](C)O4)[C@H](C)O3)[C@H](C)O2)c2c(cc3c(c2O)C(=O)c2c(O)cccc2C3=O)[C@@H]1C(=O)OC,Potency,[1],inactive
same,Potency,[2],inactive
O=C1c2c(O)cc(O)cc2O[C@H](c2cc(O)c(O)c(O)c2)[C@H]1O,Potency,[1],inactive
same,Potency,[2],inactive
O=C1NC(=O)C(c2ccccc2)(c2ccccc2)N1,Potency,[1],inactive
same,Potency,[2],inactive
same,Potency,[3],inactive
Cc1cnc(C(=O)O)c[n+]1[O-],Potency,[1],inactive
same,Potency,[2],inactive
CCNc1cc(NC2CCC(O)CC2)nc(Nc2ccc3c(ccn3Cc3ccccc3)c2)n1 (configuration not stated),Potency,[1],inactive
same,Potency,[2],inactive
CC(=O)c1ccc(S(=O)(=O)NC(=O)NC2CCCCC2)cc1,Potency,[1],inactive
same,Potency,[2],inactive
same,Potency,[3],inactive
NC1CCC(Nc2nc(Nc3ccc(C(=O)N4CCCCC4)cc3)c3ncn(-c4cccc(F)c4)c3n2)CC1 (configuration not stated),Potency,[1],inactive
same,Potency,[2],inactive
same,Potency,[3],inactive
O=C(O)c1ccccc1C(=O)Nc1ccc(-c2ccccc2)cc1,Potency,[1],inactive
same,Potency,[2],inactive
same,Potency,[3],inactive
CC(C)(C)c1ccc(C(O)CCCN2CCC(C(O)(c3ccccc3)c3ccccc3)CC2)cc1 (configuration not stated),Potency,[1],inactive
same,Potency,[2],inactive
same,Potency,[3],inactive
O=C(O)c1ccc(-c2c[nH]c3ncc(-c4ccccc4)cc23)cc1C1CCCC1,Potency,[1],inactive
same,Potency,[2],inactive
same,Potency,[3],inactive
same,Potency,[4],inactive
same,Potency,[5],inactive
same,Potency,[6],9.27 µM (active)
same,Potency,[7],inactive
same,Potency,[8],inactive
same,Potency,[9],inactive
same,Potency,[10],inactive
CCN(CC)CCOC(=O)c1ccc(N)cc1,Potency,[1],inactive
same,Potency,[2],inactive
same,Potency,[3],inactive
